Bioassay records: PubChem BioAssay, Johns Hopkins Ion Channel Center
KCNQ2 pot: KCNQ2 (rat) channel potentiation; CHO-K1 KCNQ2, FluxOR thallium flux fluorescence; hits give high values; actives 0.54% (n = 310,000); O88943; B-score at 10 µM; AID 2239;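 active = fluorescence ratio B-score at least 3 SD of library B-scores, with initial fluorescence B-score within 3 of them, cut at about 5.3 in these data; same plate scores as AID 2156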;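 note: B-score of peak minus minimum over baseline fluorescence ratio after K+ and Tl+ stimulus; positive B-score means potentiation of KCNQ2 with more thallium influx and brighter signal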
KCNQ2 block: blocks the rat KCNQ2 potassium channel; O88943; CHO-K1 KCNQ2, FluxOR thallium flux, 20 min; hits give low values; B-score at 10 µM; actives 1.1% (n = 310,000);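 active = fluorescence ratio B-score at most minus 3 library SDs, with starting brightness B-score within 2 library SDs, cut at about -5.5 in these data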
Kir21 confirm: confirmation of mouse Kir2.1 potassium channel inhibitors | Tl flux remaining, % of negative control (hits give low values), % at 10 µM | Kir2.1-expressing cells, FluxOR thallium flux fluorescence; hits give low values | shares compounds with KCNQ2 pot | actives 41% (n = 2,300);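 active = Primary-screen hit whose thallium flux fell at least 3 control SD below untreated wells in both duplicates, with normal baseline fluorescence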;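 note: 0% = blank wells without stimulus and 100% = stimulated no-compound controls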
Target sequence (P35561 whole entry, looked up): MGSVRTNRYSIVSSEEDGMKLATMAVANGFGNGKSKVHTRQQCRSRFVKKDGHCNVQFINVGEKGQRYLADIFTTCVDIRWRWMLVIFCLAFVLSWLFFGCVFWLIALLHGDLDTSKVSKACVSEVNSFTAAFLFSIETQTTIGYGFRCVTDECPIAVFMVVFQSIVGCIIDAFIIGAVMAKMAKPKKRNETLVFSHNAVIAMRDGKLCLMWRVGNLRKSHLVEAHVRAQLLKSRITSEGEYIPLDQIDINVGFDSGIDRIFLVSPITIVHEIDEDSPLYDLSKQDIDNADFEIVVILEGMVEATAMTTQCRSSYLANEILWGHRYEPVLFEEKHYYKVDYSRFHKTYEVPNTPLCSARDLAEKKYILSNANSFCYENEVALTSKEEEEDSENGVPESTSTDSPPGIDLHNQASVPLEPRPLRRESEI
HEK293 ctr: alters thallium flux in parental HEK293 cells, Kir2.1 counter-screen; FluxOR thallium flux fluorescence; 0% = unstimulated blank wells; FluxOR signal as % of negative control (100 = no effect), % at 10 µM; shares compounds with KCNQ2 pot; actives 19% (n = 2,300);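 active = dye signal at least 3 control SD above or below untreated wells in both duplicates, raw fluorescence within 3, either direction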;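 note: percent is based on the flux ratio of peak minus minimum fluorescence over baseline F0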
CHO-K1 Tl ctr: alters thallium flux in parental CHO-K1 cells, KCNQ2 counter-screen; actives 43% (n = 1,200); activity increase over 3SD of controls, % at 10 µM; shares compounds with KCNQ2 pot; FluxOR thallium flux fluorescence; zero = vehicle mean+3SD, 100% = vehicle-minus-blank window;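 active = signal rise of at least 3 SD above the untreated control mean, in both duplicate wells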;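 note: counter screen of KCNQ2 potentiator hits so any rise reflects channel-independent effects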
KCNQ1 sel pot: human KCNQ1 counter-target activity of KCNQ2 potentiators; shares compounds with KCNQ2 pot; CHO KCNQ1 stable, FluxOR thallium flux fluorescence; beyond 3SD, as % of vehicle-control signal; activation over 3SD threshold, % at 10 µM; actives 28% (n = 1,200); AID 2283;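 active = fluorescence ratio rise of at least 3 SD of vehicle wells above their mean, in both replicate wells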;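 note: 0% = vehicle mean plus 3 SD and 100% = vehicle minus unstimulated blank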
KCNQ2 pot conf: confirmation of rat KCNQ2 potassium channel potentiators | shares compounds with KCNQ2 pot | CHO-KCNQ2 cells, FluxOR thallium flux fluorescence | potentiation, less the hit threshold, % at 10 µM | actives 68% (n = 1,200) | AID 2287;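 active = fluorescence ratio rising 3 SD or more over the vehicle control mean in both replicates, plus primary screen hit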;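 note: peak minus minimum thallium fluorescence divided by baseline after K/Tl stimulus; 0% = vehicle mean plus 3 SD and 100% = vehicle minus unstimulated blank difference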
Kir2-1 sel: tests whether KCNQ2 potentiators also affect mouse Kir2.1; actives 2% (n = 1,200); shares compounds with KCNQ2 pot; activity over 3SD threshold, % at 10 µM; HEK293 Kir2.1, FluxOR thallium flux fluorescence;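 active = fluorescence ratio rise of at least 3 SD above the vehicle-control mean, seen in both replicates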;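 note: 0% = vehicle mean plus 3 SD and 100% = vehicle minus no-stimulus blank window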
KCNQ2 W236L pot: KCNQ2 potentiators acting on retigabine-insensitive rat KCNQ2 W236L mutant; shares compounds with KCNQ2 pot; AID 2558; current increase over 3SD of negative controls (%), hits give high values, % at 25 µM; actives 10% (n = 940); CHO KCNQ2-W236L, automated patch clamp current;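 active = current increase at least 3 SD of the untreated controls above them in both duplicate recordings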
* = called active by the depositor. Shown are actives, neighbours in structure and some others; about 1.6% of the full set was active somewhere.

OC(CNCCC(c1ccccc1)c1ccccc1)COc1ccccc1 (centres undefined) was read as KCNQ2 block inactive, Kir21 confirm 36%* and HEK293 ctr inactive.
Screening CC1(C)Cc2ccccc2-c2nc(NN)[nH]c(=O)c21 returned KCNQ2 block inactive.
`CCOc1ccccc1C(=O)Nc1ccccc1C(N)=O` gave KCNQ2 pot 0.61 and KCNQ2 block inactive.
For COCCNC(=O)NC(=O)COC(=O)c1cccn1C the results were KCNQ2 block inactive.
For Oc1c(Br)cc(Br)cc1/C=N/n1c(-c2ccccc2)n[nH]c1=S the results were KCNQ2 pot 11*, KCNQ2 block inactive, Kir21 confirm inactive, HEK293 ctr inactive, CHO-K1 Tl ctr 12*, KCNQ1 sel pot -10, KCNQ2 pot conf 11*, Kir2-1 sel -42 and KCNQ2 W236L pot inactive.
`CCOC(=O)/C(=C\c1ccc(C)cc1)NC(=O)c1ccccc1` gave KCNQ2 block inactive.
For CC1(C)CC(C(CCN(Cc2ccccc2)C(=O)c2ccco2)c2ccc(F)cc2)CCO1 (centres undefined) the results were KCNQ2 block inactive.
For NC1CCN(c2cccc(Cl)n2)CC1 the results were KCNQ2 pot 0.6 and KCNQ2 block inactive.
`CCCN(CCC)S(=O)(=O)c1ccc(C(=O)N2CCN(C)CC2)cc1` gave KCNQ2 pot 0.72 and KCNQ2 block inactive.
Screening O=Cc1ccc(-c2ccccc2OC(F)(F)F)o1 returned KCNQ2 pot 6.6*, KCNQ2 block inactive, Kir21 confirm inactive, HEK293 ctr inactive, CHO-K1 Tl ctr -6, KCNQ1 sel pot -16, KCNQ2 pot conf -7 and Kir2-1 sel -18.
CCc1nc(C)cn1S(=O)(=O)c1ccc(Cl)c(Cl)c1Cl was read as KCNQ2 block inactive.
Cc1ccc(NC(=O)COC(=O)C2CC2C)c(S(=O)(=O)N2CCCCC2)c1 (centres undefined) was read as KCNQ2 pot 5.3*, KCNQ2 block inactive, Kir21 confirm inactive, HEK293 ctr inactive, CHO-K1 Tl ctr -14, KCNQ1 sel pot -17, KCNQ2 pot conf -23 and Kir2-1 sel -50.
For Cc1ccc(-c2c(C#N)c(N)nc3c2CCCCC3)o1 the results were KCNQ2 pot 0.57 and KCNQ2 block inactive.
O=C(N/N=C/c1ccc([N+](=O)[O-])o1)c1sc2ccccc2c1Cl was read as KCNQ2 pot 5.5*, KCNQ2 block inactive, Kir21 confirm inactive, HEK293 ctr inactive, CHO-K1 Tl ctr 7.0*, KCNQ1 sel pot -24, KCNQ2 pot conf -15 and Kir2-1 sel -35.
Screening Cc1cccc(Nc2c3c(nc4ccccc24)CCC3)c1 returned KCNQ2 block inactive, Kir21 confirm 31%* and HEK293 ctr inactive.
For COc1ccc(CCN2Cc3c(cccc3[N+](=O)[O-])C2=O)cc1OC the results were KCNQ2 pot 1.2 and KCNQ2 block inactive.
Screening CCOc1ccc(CN(C)CC(O)COC(c2ccc(OC)cc2)c2ccc(OC)cc2)cc1 (centres undefined) returned KCNQ2 block inactive, Kir21 confirm 58%* and HEK293 ctr inactive.
`COc1ccc(/C=C2\C(=O)ON=C2c2ccccc2)cc1OC` gave KCNQ2 pot 0.58 and KCNQ2 block inactive.
Screening CCN1C(=O)C(CC(=O)Nc2ccc(OC)cc2)N(CCc2ccccc2)C1=S (centres undefined) returned KCNQ2 block inactive.
Screening CN[C@H]1CC[C@@H](c2ccc(Cl)c(Cl)c2)c2ccccc21 returned KCNQ2 block inactive, Kir21 confirm 32%* and HEK293 ctr inactive.
Screening O=C(O)c1ccccc1C(=O)Nc1ccc(Oc2cccc3ccccc23)cc1 returned KCNQ2 pot 0.74 and KCNQ2 block inactive.
CC(C)C(=O)Nc1cccc(C(=O)Nc2nnc(C(C)C)s2)c1 was read as KCNQ2 pot 0.06 and KCNQ2 block inactive.
For Cc1ccc(C2C3=C(NCCN=C3c3ccccc3)C(=O)N2c2ccccc2)cc1 (centres undefined) the results were KCNQ2 block inactive, Kir21 confirm inactive and HEK293 ctr inactive.
`CCCCOc1ccc(CCC(=O)N/N=C/c2ccco2)cc1` gave KCNQ2 pot 9.1*, KCNQ2 block inactive, Kir21 confirm inactive, HEK293 ctr inactive, CHO-K1 Tl ctr 47*, KCNQ1 sel pot 65*, KCNQ2 pot conf 33*, Kir2-1 sel -38 and KCNQ2 W236L pot inactive.
Cc1ccc(S(=O)(=O)N2CCN(CCNC(=O)C(=O)Nc3ccc(F)cc3)CC2)cc1 was read as KCNQ2 block inactive.
For COc1ccc(C2C(C(C)=O)=C(O)C(=O)N2CCc2c[nH]c3ccccc23)cc1OC (centres undefined) the results were KCNQ2 block inactive.
Screening CCn1c(C)nc2cc(C(=O)NNC(=S)Nc3ccc(Cl)cc3)ccc21 returned KCNQ2 pot 0.15 and KCNQ2 block inactive.
Screening Cc1cc2cccc(C)c2nc1SCC(=O)NC1CCCCC1 returned KCNQ2 pot 13*, KCNQ2 block inactive, Kir21 confirm inactive, HEK293 ctr inactive, CHO-K1 Tl ctr -2, KCNQ1 sel pot -7, KCNQ2 pot conf 0.3*, Kir2-1 sel -27 and KCNQ2 W236L pot inactive.
`CN1c2ccccc2C(C)(C)C12C=Nc1c(cc(N3CCOCC3)c3ccccc13)O2` (centres undefined) gave KCNQ2 block inactive.
Cc1ccc(/C=N/n2c(-c3cccs3)n[nH]c2=S)cc1 was read as KCNQ2 pot 1.8 and KCNQ2 block inactive.
Screening O=C(Nc1nnc(-c2ccc3c(c2)CCCC3)o1)c1ccccc1Cl returned KCNQ2 pot 9.4*, KCNQ2 block inactive, Kir21 confirm inactive, HEK293 ctr inactive, CHO-K1 Tl ctr -22, KCNQ1 sel pot -15, KCNQ2 pot conf 12*, Kir2-1 sel -21 and KCNQ2 W236L pot inactive.
Screening O=C(Nc1cccnc1)c1ccc(Cl)c(Cl)c1 returned KCNQ2 pot 8.1*, KCNQ2 block inactive, Kir21 confirm inactive, HEK293 ctr inactive, CHO-K1 Tl ctr 18*, KCNQ1 sel pot -6, KCNQ2 pot conf 21*, Kir2-1 sel -32 and KCNQ2 W236L pot 11%*.
COc1ccc(Cl)cc1C(=O)Nn1c(-c2cccs2)nc2ccccc2c1=O was read as KCNQ2 pot 0.19 and KCNQ2 block inactive.
For O/N=C/c1ccc(OCc2ccccc2)c(Br)c1 the results were KCNQ2 block inactive.
Screening CCCC1(C(=O)OC)NC(c2ccc(OC)c(OC)c2)C2C(=O)N(c3cccc(C(C)=O)c3)C(=O)C21 (centres undefined) returned KCNQ2 block inactive.
For O=C(Nc1ccccc1)C1CCN(c2nccs2)CC1 the results were KCNQ2 block inactive.
`OCCCNCc1ccc(N(c2ccccc2)c2ccccc2)cc1` gave KCNQ2 block inactive, Kir21 confirm 23%* and HEK293 ctr inactive.
